The record followed here is ChEMBL document CHEMBL3988442, “University of Dundee, Small-Polar-MMV Screening Library” (2021).

For some of these results: Entries with a potency or affinity are not part of this list.

Common to all, as to parameters: scale not given: direction of the effect not stated beside the values
The target in assay [1] is Protein translocase subunit SecA (Escherichia coli (strain K12)) (UniProt P10408). As to the kind of experiment: Assay to Identify E. coli SecA ATPase Inhibitors. The class given is functional. The settings on record: 30 µM.
In assay [2] the target is T1, Ubiquitin-activating enzyme e1, putative (Leishmania donovani (strain BPK282A1)) (UniProt E9BSI1).
T1 sequence (whole entry): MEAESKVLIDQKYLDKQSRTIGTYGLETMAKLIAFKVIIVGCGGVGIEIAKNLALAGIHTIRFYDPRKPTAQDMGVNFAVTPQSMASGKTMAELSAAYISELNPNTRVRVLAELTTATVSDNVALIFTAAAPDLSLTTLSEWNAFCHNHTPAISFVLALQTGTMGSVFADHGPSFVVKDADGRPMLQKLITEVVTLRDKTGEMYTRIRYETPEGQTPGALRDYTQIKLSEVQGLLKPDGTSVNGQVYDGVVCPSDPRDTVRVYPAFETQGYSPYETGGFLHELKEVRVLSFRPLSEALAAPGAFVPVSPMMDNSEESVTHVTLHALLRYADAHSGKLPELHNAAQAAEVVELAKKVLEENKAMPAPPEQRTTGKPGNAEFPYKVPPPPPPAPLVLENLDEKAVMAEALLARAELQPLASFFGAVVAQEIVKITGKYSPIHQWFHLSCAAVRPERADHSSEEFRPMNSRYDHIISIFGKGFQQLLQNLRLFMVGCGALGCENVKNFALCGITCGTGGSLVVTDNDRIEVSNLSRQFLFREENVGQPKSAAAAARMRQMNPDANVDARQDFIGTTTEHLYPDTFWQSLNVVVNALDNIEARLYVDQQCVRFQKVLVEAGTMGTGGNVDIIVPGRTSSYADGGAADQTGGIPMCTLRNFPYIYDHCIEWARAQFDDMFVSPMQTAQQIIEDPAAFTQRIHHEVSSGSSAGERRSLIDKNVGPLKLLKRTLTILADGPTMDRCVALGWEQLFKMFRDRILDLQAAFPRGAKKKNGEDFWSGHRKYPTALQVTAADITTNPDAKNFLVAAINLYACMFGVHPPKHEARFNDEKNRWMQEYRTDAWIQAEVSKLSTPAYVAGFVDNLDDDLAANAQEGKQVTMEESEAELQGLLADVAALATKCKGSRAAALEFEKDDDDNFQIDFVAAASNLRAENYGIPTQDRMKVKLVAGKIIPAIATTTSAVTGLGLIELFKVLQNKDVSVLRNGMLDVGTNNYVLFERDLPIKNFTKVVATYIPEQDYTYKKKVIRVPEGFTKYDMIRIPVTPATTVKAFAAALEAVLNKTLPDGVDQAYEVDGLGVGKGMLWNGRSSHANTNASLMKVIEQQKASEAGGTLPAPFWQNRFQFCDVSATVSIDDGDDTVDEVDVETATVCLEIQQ
Nature of the assay: Leishmania donovani Ubiquitin Activating Enzyme (LdE1). The class given is functional. Conditions: 30 µM.

Assay [3] deals with AMP-activated protein kinase, AMPK (Homo sapiens) (UniProt P54646+O43741+P54619+Q9UGJ0+Q9Y478+Q13131+Q9UGI9). Nature of the assay: AMP-dependent Kinase enzyme assay. An in vitro enzyme assay that detects ADP turnover that is directly proportional to AMPK activity. This uses naive AMPK that is activated during the assay with MK-8722. The class given is functional. The settings on record: 30 µM.

The target in assay [4] is Sialic acid-binding Ig-like lectin 9 (Homo sapiens) (UniProt Q9Y336). Nature of the assay: Hs-Siglec9 ALPHAscreen SOP 20170721. Conditions: 10 µM.
Assay [5] relates to Trypanosoma cruzi. As to the kind of experiment: Trypanosoma cruzi phosphomannomutase and mannose-1-phosphate guanylyltransferase assay. It is filed as functional. The settings on record: 10 µM.
Assay [6] addresses T2, Arginase-2, mitochondrial (Homo sapiens) (UniProt P78540).
T2 sequence (whole entry): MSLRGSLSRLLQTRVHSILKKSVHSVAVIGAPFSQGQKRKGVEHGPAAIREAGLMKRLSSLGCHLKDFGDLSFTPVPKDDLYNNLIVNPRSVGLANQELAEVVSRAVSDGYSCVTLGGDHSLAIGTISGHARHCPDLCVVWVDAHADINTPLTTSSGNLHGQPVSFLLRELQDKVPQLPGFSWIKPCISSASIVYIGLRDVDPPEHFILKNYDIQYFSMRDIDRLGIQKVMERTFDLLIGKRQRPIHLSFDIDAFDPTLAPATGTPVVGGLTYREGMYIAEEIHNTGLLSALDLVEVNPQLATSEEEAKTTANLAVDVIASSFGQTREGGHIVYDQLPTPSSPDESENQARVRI
Nature of the assay: in vitro enzyme assay to detect the production of urea directly proportional to the activity of Arginase II. Note: in the data most compounds retested in dose-response had high values. The class given is functional. The settings on record: 33.3 µM.

For assay [7], the target named is T3, Proteasome subunit beta (Trypanosoma cruzi) (UniProt O96673).
T3 sequence (whole entry): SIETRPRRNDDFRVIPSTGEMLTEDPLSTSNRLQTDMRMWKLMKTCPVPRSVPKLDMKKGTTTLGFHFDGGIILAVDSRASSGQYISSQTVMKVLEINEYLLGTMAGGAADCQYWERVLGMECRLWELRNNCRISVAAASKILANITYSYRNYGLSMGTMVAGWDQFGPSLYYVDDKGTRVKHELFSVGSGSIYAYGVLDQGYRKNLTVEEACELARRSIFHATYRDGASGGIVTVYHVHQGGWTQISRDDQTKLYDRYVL
Nature of the assay: Trypanosoma cruzi proteasome chymotrypsin-like activity (TcProtChymo) assay. Note: in the data most compounds retested in dose-response had high values. It is filed as functional. The settings on record: 9.37 µM.

Assay [8] is filed under the species Homo sapiens. Nature of the assay: To identify inhibition of the IFN signalling (Jak-Stat) pathway via expression of an eGFP reporter gene under the control of an IFN-stimulated response element (ISRE) containing MxA promoter. The class given is functional. The settings on record: 30 µM.
For assay [9], the target named is T4, Tyrosyl-tRNA synthetase, putative (Trypanosoma cruzi (strain CL Brener)) (UniProt Q4DSP6).
T4 sequence (whole entry): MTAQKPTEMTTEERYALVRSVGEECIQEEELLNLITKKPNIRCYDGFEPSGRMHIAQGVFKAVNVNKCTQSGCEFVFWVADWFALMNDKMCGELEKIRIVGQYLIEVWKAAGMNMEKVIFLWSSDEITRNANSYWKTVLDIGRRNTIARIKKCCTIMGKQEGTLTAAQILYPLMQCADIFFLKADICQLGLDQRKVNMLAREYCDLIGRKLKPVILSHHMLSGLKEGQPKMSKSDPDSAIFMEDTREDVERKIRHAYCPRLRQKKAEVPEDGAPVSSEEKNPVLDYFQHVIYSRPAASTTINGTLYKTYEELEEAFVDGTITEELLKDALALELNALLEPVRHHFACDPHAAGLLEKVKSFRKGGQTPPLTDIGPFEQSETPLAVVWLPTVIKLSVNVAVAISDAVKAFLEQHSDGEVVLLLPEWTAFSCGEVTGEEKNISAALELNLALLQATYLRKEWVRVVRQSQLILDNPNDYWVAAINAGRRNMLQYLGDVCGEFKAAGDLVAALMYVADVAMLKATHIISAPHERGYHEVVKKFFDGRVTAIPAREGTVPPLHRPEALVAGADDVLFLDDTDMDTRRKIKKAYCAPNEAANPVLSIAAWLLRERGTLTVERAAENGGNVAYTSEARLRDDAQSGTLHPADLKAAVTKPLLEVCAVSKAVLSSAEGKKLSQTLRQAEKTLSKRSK
As to the kind of experiment: Trypanosoma cruzi tyrosyl tRNA synthetase (TcYRS) _High Tyrosine SOP. Note: in the data most compounds retested in dose-response had high values. The class given is functional. Conditions: 30 µM.

Assay [10] deals with T4, Tyrosyl-tRNA synthetase, putative (Trypanosoma cruzi (strain CL Brener)). As to the kind of experiment: Trypanosoma cruzi tyrosyl tRNA synthetase (TcYRS) SOP. The settings on record: 30 µM. It is filed as functional.
For assay [11], the target named is Chromo domain-containing protein 1 (Saccharomyces cerevisiae (strain ATCC 204508 / S288c) (Baker's yeast)) (UniProt P32657). As to the kind of experiment: ScCHD-1 Enzyme Inhibition Assay. Note: in the data most compounds retested in dose-response had high values. The class given is functional. Conditions: 30 µM.
Chromo domain-containing protein 1 (Saccharomyces cerevisiae (strain ATCC 204508 / S288c) (Baker's yeast)), sequence (P32657 whole entry, the tested form may be a part): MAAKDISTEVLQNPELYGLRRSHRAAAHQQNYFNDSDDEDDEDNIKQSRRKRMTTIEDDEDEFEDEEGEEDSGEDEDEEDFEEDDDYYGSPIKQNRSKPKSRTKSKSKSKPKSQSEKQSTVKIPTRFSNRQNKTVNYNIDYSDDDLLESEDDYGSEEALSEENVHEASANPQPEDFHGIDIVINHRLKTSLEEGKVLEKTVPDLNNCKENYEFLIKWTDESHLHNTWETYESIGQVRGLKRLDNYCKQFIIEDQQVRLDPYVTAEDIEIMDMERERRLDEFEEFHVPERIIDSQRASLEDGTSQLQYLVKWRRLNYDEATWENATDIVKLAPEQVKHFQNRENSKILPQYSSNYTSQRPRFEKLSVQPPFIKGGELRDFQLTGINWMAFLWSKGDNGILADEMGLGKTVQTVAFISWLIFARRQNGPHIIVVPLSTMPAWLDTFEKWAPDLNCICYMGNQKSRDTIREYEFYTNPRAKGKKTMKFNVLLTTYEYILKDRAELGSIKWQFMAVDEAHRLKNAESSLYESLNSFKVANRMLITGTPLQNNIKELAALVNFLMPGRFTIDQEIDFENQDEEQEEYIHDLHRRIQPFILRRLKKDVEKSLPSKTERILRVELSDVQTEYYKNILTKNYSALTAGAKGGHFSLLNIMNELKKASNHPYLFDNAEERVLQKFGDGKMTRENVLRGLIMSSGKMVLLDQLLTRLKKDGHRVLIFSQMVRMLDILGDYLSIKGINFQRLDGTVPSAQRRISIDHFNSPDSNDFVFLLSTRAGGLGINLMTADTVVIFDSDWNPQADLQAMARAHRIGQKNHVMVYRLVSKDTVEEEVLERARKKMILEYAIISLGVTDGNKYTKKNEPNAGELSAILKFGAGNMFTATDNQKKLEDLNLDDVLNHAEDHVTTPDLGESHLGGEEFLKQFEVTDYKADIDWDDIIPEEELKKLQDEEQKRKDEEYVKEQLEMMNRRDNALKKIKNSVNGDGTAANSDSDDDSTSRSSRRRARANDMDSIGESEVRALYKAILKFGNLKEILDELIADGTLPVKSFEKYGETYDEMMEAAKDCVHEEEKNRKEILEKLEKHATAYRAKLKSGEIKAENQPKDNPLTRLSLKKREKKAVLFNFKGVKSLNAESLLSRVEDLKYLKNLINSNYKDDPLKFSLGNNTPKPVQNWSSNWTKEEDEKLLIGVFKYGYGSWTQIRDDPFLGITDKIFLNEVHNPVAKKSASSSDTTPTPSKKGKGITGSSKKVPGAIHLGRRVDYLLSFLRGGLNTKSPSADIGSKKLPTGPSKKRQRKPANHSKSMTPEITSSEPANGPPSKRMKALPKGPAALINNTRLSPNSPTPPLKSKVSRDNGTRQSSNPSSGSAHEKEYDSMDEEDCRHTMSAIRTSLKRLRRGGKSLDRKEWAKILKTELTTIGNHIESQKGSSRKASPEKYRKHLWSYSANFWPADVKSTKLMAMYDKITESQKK

Sialic acid-binding Ig-like lectin 9 (Homo sapiens), sequence (Q9Y336 whole entry): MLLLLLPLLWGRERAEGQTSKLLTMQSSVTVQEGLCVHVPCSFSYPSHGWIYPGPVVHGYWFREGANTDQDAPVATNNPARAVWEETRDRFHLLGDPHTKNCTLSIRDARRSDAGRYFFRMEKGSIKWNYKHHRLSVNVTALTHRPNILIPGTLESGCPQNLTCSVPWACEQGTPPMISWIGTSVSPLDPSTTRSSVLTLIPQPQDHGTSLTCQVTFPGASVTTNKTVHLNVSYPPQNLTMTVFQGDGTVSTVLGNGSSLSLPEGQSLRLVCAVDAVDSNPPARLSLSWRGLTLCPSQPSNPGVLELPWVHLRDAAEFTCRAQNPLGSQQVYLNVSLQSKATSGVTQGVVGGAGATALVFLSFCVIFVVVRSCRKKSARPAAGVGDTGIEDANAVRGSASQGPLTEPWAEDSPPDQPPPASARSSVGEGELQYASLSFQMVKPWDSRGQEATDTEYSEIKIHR
Protein translocase subunit SecA (Escherichia coli (strain K12)), sequence (P10408 whole entry): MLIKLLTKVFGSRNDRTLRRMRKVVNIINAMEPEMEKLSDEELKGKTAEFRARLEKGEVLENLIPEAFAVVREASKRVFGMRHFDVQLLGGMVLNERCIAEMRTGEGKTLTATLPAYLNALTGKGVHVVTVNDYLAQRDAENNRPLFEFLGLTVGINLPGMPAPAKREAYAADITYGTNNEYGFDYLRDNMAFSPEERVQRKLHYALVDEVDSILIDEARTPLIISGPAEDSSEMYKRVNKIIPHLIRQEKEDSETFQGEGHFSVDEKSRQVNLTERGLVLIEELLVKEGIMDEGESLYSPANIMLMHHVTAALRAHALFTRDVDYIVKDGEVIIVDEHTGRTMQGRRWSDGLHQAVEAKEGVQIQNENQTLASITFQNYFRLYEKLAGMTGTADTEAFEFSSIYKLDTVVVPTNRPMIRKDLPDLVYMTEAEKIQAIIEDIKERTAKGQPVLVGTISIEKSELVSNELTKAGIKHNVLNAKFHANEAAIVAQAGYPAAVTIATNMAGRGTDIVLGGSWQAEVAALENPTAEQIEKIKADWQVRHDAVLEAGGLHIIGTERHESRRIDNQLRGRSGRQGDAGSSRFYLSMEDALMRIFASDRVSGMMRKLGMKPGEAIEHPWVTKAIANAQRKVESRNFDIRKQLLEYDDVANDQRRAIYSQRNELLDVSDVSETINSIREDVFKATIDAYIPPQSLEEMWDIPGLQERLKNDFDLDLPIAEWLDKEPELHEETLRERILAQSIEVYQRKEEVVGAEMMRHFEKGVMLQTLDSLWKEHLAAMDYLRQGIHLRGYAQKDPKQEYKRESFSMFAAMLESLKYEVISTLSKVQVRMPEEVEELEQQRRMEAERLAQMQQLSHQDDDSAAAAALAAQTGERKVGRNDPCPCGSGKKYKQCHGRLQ

As to `Cc1nc(NC2CCCC2)cc(C2CCN2C(=O)c2cccnc2)n1` (stereo unspecified), the Percent Effect in [1] was -4.83%; in [2], 23%; in assay [3], 7.33%; in assay [4] it was 1.33%; in assay [5], 4.54%; in assay [6], -3.48%. Further, the Percent Effect in assay [7] is 10.8%; in [8], 12.2%; in [9] it was 6.45%; in assay [10], 14.3%; in [11], -16%.
Turning to `CCc1nc(CN2CCCC(NCc3nnc(C4CC4)o3)C2)no1` (stereo unspecified), the Percent Effect in assay [1] was -2.45%; in assay [2], 18.2%; in [3], 3.2%; in assay [4] it was -12.1%; in [5] it was 1.67%; in assay [6] it was -0.632%. Also, the Percent Effect was 10.4% in [7]; -0.806% in [8]; 11.4% in [9]; 25.9% in assay [10]; -21.2% in assay [11].
In the case of `CSc1ncccc1C(=O)N1C[C@H]2CC[C@@H]1CN(c1cnccn1)C2`, the Percent Effect in [1] is -6.82%; in assay [2] it was 7.79%; in assay [3], 4.77%; in [4], 7.96%; in [5] it was -3.44%; in assay [6], -29%. Further, the Percent Effect in assay [7] was 10.5%; in [8] it was -1.66%; in [9] it was 5.38%; in assay [10], 8.64%; in assay [11], 0.924%.
For the compound `COc1ccc2c(c1)CC(NC(=O)NCc1cccs1)CO2` (stereo unspecified), the Percent Effect in assay [1] was 2.24%; in assay [2], 7.79%; in [3], 5.45%; in assay [4] it was -2.89%; in assay [5] it was -5.62%; in [6] it was -112%. For the same compound, the Percent Effect in assay [7] is 5.4%; in [8], 5.91%; in [9], 2.12%; in assay [10] it was 8.97%; in assay [11], -2.81%.
For `Nc1nc(CN2CCOC(Cn3cncn3)C2)nc2ccccc12` (stereo unspecified), the Percent Effect was -2.89% in assay [1]; 0% in assay [2]; 2.62% in [3]; -2.89% in [4]; -1.02% in assay [5]; 0.924% in [6]. Moreover, the Percent Effect is -7.18% in assay [7]; 0.0129% in assay [8]; 1.98% in assay [9]; 3.66% in assay [10]; 6.29% in assay [11].
Consider `O=C(COc1cccc2c1CCC2=O)NCc1ccccc1F`, for which the Percent Effect in assay [1] was -2.77%; in assay [2] it was 13.2%; in assay [3] it was 2.6%; in assay [4], -2.18%; in assay [5] it was 4.58%; in assay [6] it was 11.8%. Moreover, the Percent Effect in [7] was 9.49%; in [8] it was 11%; in assay [9] it was 3.19%; in [10], 10.4%; in assay [11], -2.42%.
With `Cc1nc(Nc2ncccn2)cc(C2CCCN2C2CCOCC2)n1` (stereo unspecified), the Percent Effect in [1] is -5.08%; in assay [2], 6.76%; in assay [3], 3.91%; in assay [4], 3.68%; in assay [5] it was 0.593%; in assay [6], -3.48%. Also, the Percent Effect in assay [7] was -1.72%; in assay [8], 13.7%; in assay [9], 9.68%; in [10], 11.7%; in assay [11] it was -3.64%.
Turning to `COc1ccc(-n2cnnc2SCC(C)(C)O)cn1`, the Percent Effect is -0.589% in assay [1]; 2.67% in assay [2]; -3.7% in [3]; 25.4% in [4]; 3.02% in assay [5]; 16.7% in [6]. Further, the Percent Effect in assay [7] is -5.75%; in assay [8] it was 15.9%; in assay [9], 3.83%; in assay [10] it was 3.7%; in assay [11] it was -1.24%.
For the compound `Cn1cc(C(=O)NC[C@@H]2OC[C@H]3CN(Cc4ccco4)CC[C@H]32)cn1`, the Percent Effect in assay [1] is 1.17%; in [2], 8.22%; in assay [3] it was -8.23%; in [4], 6.71%; in [5], 5.75%; in assay [6] it was -2.79%. Moreover, the Percent Effect is 8.3% in [7]; 17% in assay [8]; 3.12% in assay [9]; 11.1% in [10]; -3.21% in assay [11].
On to `CCc1ccc(C(=O)N2CCN(CCS(C)(=O)=O)CC2)o1`, for which the Percent Effect is -3.79% in [1]; -5.26% in assay [2]; 3.96% in assay [3]; 8.99% in assay [4]; -0.752% in [5]; 0.383% in assay [6]. Also, the Percent Effect in assay [7] is 4.18%; in assay [8] it was 10.7%; in [9], 5.39%; in [10], 7.32%; in [11] it was 0.21%.
For `O=C(CCc1c[nH]cn1)N1CC[C@@H](c2ccc3ccccc3c2)[C@H](O)C1`, the Percent Effect in [1] is -5.41%; in [2], 10.7%; in assay [3] it was -4.75%; in assay [4], 24.9%; in assay [5], 5.16%; in assay [6] it was 8.85%. Further, the Percent Effect in [7] is 9.77%; in assay [8], 15.3%; in [9], 7.1%; in assay [10], 13.6%; in [11], 106%.
